Test results published in PubChem BioAssay AID619 (University of Pittsburgh Molecular Library Screening Center, 2007).
Screen size: about 97,000 compounds; about 520 (0.54%) were called active.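 The calls were made as follows: active = inhibition of 50% or more in the single-concentration screen; inactive = inhibition below 50%.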 For the sample, actives were picked, then their nearest neighbours and some compounds at random.

target: Serine/threonine-protein kinase PLK1 (Homo sapiens) (UniProt P53350); experiment: Plk1 peptide phosphorylation blockers – biochemical, TR-FRET, primary screen (AID 619); conditions: recombinant PLK1 kinase, at 10 µM, hits give high values;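 also: 0% = DMSO max control and 100% = H-89 dihydrochloride min control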
Sequence (P53350 whole entry, looked up): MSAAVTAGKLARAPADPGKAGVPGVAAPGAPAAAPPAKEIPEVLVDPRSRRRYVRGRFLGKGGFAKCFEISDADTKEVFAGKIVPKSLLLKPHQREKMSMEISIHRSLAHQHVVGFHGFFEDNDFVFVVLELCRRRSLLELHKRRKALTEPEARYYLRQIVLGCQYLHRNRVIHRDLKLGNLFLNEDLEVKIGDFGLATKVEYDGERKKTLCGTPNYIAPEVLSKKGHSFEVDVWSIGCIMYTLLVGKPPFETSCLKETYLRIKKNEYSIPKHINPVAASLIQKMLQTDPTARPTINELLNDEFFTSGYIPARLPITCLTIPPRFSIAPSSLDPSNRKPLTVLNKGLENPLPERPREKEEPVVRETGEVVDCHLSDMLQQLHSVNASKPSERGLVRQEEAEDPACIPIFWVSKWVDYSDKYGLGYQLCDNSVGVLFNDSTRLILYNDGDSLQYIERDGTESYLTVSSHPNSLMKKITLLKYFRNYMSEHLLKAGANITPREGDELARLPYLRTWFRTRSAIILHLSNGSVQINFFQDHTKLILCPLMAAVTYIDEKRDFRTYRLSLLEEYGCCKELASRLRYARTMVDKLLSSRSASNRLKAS

Row | SMILES | inhibition
1 | O=C(NCCCCCCCCCNC(=O)C(F)(F)F)C(F)(F)F | -9% (inactive)
2 | CC(Oc1ccc(F)cc1F)C(=O)/C=C/N(C)C (stereo not drawn) | 0.09% (inactive)
3 | O=C1c2ccccc2C(Nc2ccc3c(c2)OCCO3)N1Cc1ccco1 (stereo not drawn) | -13.3% (inactive)
4 | COc1ccc2[nH]cc(/C=C(/C#N)S(=O)(=O)c3ccccc3)c2c1 | 0.68% (inactive)
5 | Cc1ccc(C(=O)N/C(=C/C=C/c2ccccc2)C(=O)NCc2ccco2)cc1 | -5.76% (inactive)
6 | Cc1ccc(-n2c(CNc3ccc(F)cc3)nnc2SCC(=O)N2CCOCC2)cc1 | -8.34% (inactive)
7 | O=C(c1ccc(F)cc1)c1c[nH]c(C(=O)NCc2cccnc2)c1 | 3.12% (inactive)
8 | CCC(C)Sc1nc(C)nc2c1c(=O)n(C)c(=O)n2C (stereo not drawn) | 52.6% (active)
9 | O=C(O)CCC(=O)NCc1ccc(C(=O)O)cc1 | -9.7% (inactive)
10 | CC(=O)Nc1cccc(NC(=O)c2c(-c3ccccc3)noc2C)c1 | -5.51% (inactive)
11 | O=C(Nc1ccc2c(c1)OCCO2)C(c1ccc(F)cc1)N1CCCCC1 (stereo not drawn) | 1.96% (inactive)
12 | CN(CCC#N)c1ncnc2scc(-c3ccccc3)c12 | 54.3% (active)
13 | CC1CSc2nnc(CCc3ccccc3)n21 (stereo not drawn) | 85.2% (active)
14 | O=c1[nH]c(CCl)nc2cc(-c3ccc(Cl)cc3)sc12 | -15.1% (inactive)
15 | CCCSc1nc2c(c(=O)n(C)c(=O)n2C)n1Cc1ccc(C)cc1 | 6.87% (inactive)
16 | COc1ccc(Oc2coc3cc(OC(=O)c4cncc(Br)c4)ccc3c2=O)cc1 | -8.95% (inactive)
17 | CCOC(=O)c1c(C)oc2cc(Br)c(OCC(N)=O)cc12 | -3.79% (inactive)
18 | Cc1cccc(N(CC(=O)N2CCOCC2)S(C)(=O)=O)c1 | -16.7% (inactive)
19 | CCC(C)NC(=O)CCCc1ccccc1 (stereo not drawn) | 3.26% (inactive)
20 | CCN1C(=O)/C(=C2/Sc3ccc(OC)cc3N2C)SC1=Nc1ccc(C)cc1 | -9.58% (inactive)
21 | Oc1ccc(-c2onc3ccc(Cl)cc23)cc1 | 7.69% (inactive)
22 | CCc1ccccc1NC(=O)c1cccs1 | -6.58% (inactive)
23 | Cc1cc(OCCOc2cccc3cccnc23)c(C)cc1Cl | -13.9% (inactive)
24 | c1cncc(-c2nnc3n2C2(CCCCC2)Cc2ccccc2-3)c1 | -8.5% (inactive)
25 | CCCC(=O)C1CCN(Cc2ccccc2)CC1 | -5.07% (inactive)

Row | SMILES | inhibition
26 | O=C(NCc1ccccn1)c1cc(-c2ccccc2Cl)on1 | -11.3% (inactive)
27 | O=C(Nc1ccc2c(c1)CCC2)c1cccc(S(=O)(=O)N2CCN(c3ccc(F)cc3)CC2)c1 | -5.86% (inactive)
28 | CC/C(=N/Nc1ccccc1)c1cnnc(SC)n1 | -14.3% (inactive)
29 | CC1C/C(=N/NC(=O)c2cccs2)CC(C)(C)C1 (stereo not drawn) | -10.1% (inactive)
30 | CCc1ccc2c(c1)cc(CN(C(=S)Nc1ccccc1Cl)C1CC1)c1nnnn12 | -115% (inactive)
31 | CCN(CC)Cc1cc(C(C)=O)ccc1O | -5.02% (inactive)
32 | COc1ccc(C2=NOC3(CC(=O)N(c4ccc(Cl)cc4)C3=O)C2)c(OC)c1 (stereo not drawn) | -9.65% (inactive)
33 | COCc1nnc(NC(=O)CS(=O)(=O)Cc2ccccc2)s1 | -4.96% (inactive)
34 | N#CC1=C(N)N(c2ccccc2)C2=C(C(=O)CCC2)C1c1ccccc1 (stereo not drawn) | -9.12% (inactive)
35 | CCCC(C(=O)n1nc(C)cc1C)C(NS(=O)(=O)c1ccc(C)cc1)c1ccccc1 (stereo not drawn) | -12% (inactive)
36 | Cc1ccc(NC(=S)Nc2ncccc2C)c(C)c1 | -6.19% (inactive)
37 | CN1CCN(c2ccc(NC(=O)COc3ccc(Cl)cc3Cl)cc2)CC1 | 3% (inactive)
38 | COc1ccc(NCc2nnc(SCc3ccccc3)n2-c2ccc(OC)cc2)cc1 | -14.5% (inactive)
39 | O=C(Nc1ccccc1Cl)O/N=C(/c1ccccc1)c1ccccn1 | -2.38% (inactive)
40 | CCn1c(SCCC(C)C)nnc1-c1c[nH]c2ccccc12 | 57.8% (active)
41 | O=C(Nc1nnc(SCc2c(Cl)cccc2Cl)s1)C1CCCO1 (stereo not drawn) | 2.16% (inactive)
42 | COCC(=O)Nc1ccc(Br)cc1 | 2.4% (inactive)
43 | COc1ccc(CCN2C(=O)C3CC=C(C)CC3C2=O)cc1OC (stereo not drawn) | -10.2% (inactive)
44 | CCCc1nc(NCc2ccc3c(c2)OCO3)c2nnn(Cc3ccccc3Cl)c2n1 | -9.3% (inactive)
45 | CC(=O)N/C(=C/c1ccc(Cl)cc1)C(=O)NCCc1c[nH]c2ccccc12 | -8.99% (inactive)
46 | CCOC(=O)Cc1csc(NC(NC(=O)OCC)(C(F)(F)F)C(F)(F)F)n1 | -10.9% (inactive)
47 | COC(=O)c1ccc(CSc2nnc(NC(C)C)s2)cc1 | -15% (inactive)
48 | CC(=O)C1=C(C)NC(=O)NC1c1cc(Br)ccc1OCC#N (stereo not drawn) | -9.62% (inactive)
49 | COC(=O)C1C(=O)NCC1c1ccc(C)cc1 (stereo not drawn) | -7.84% (inactive)
50 | COc1ccccc1CNC(=O)c1ccc(SC)cc1OC | -11.5% (inactive)

Row | SMILES | inhibition
51 | CCC(C)Sc1nnc(-c2c[nH]c3ccccc23)n1CCOC (stereo not drawn) | -10.2% (inactive)
52 | CN1CCN(c2cc(=O)n(-c3ccc(Cl)cc3)c(=O)[nH]2)CC1 | 67.4% (active)
53 | CNC(=O)CSc1nnc(CCc2ccccc2)n1-c1ccccc1 | -5.54% (inactive)
54 | COc1ccc(-n2c(SCC(=O)NCc3ccco3)nnc2-c2c[nH]c3ccccc23)cc1 | -3.5% (inactive)
55 | Cc1onc(-c2ccccc2)c1C(=O)N1CCOCC1 | -6.08% (inactive)
56 | Cc1ccc(C2=CSC3=NS(=O)(=O)CCN23)cc1C | -12.2% (inactive)
57 | Cc1ccc(Cc2cnc(NC(=O)/C(C#N)=C/c3ccc(-c4cccc([N+](=O)[O-])c4)o3)s2)cc1 | -5.56% (inactive)
58 | CCCCNc1nc2c(c(=O)[nH]c(=O)n2C)n1CCOc1ccccc1 | -13.6% (inactive)
59 | CCOC(=O)N1CCC(N(CCOC)C(=O)Nc2ccc(C)c(C)c2)CC1 | -7.06% (inactive)
60 | Cc1ccc(N2C(=O)C(Cc3ccccc3)NC2=S)cc1 (stereo not drawn) | -4.76% (inactive)
61 | COc1ccc(-c2nc(CS(=O)CC(=O)NCc3cccnc3)c(C)o2)cc1OC (stereo not drawn) | 78.2% (active)
62 | Cc1ccnc(N2C(=O)c3ccccc3C2Nc2ccc3c(c2)OCCO3)c1 (stereo not drawn) | 75.7% (active)
63 | CCOC(=O)N1CCN(S(=O)(=O)c2ccc(C(=O)Nc3ccc(F)cc3F)cc2)CC1 | -7.78% (inactive)
64 | Cc1ccccc1OCc1nnc(SCC(=O)N2c3ccccc3Sc3ccc(Cl)cc32)o1 | 3.98% (inactive)
65 | CC1CC(C)CN(C(=O)CSc2nnc(CSc3ncccn3)n2C)C1 (stereo not drawn) | -3.56% (inactive)
66 | Cc1noc(C)c1COC(=O)c1cc2ccccc2cc1O | -5.75% (inactive)
67 | CCn1c(SCC(=O)Nc2ccc(OC)c(OC)c2)nnc1-c1c[nH]c2ccccc12 | -21.5% (inactive)
68 | CCc1c(C)nc2cc(C)[nH]n2c1=O | -1.93% (inactive)
69 | COc1ccc(-n2cnc3cc(NCc4ccco4)ccc32)cc1 | -1.91% (inactive)
70 | CCOC(=O)c1ccc2c(c1)nc(SCC(=O)NC(C)C)n2CC | -12.9% (inactive)
71 | COc1ccc(CC(=O)Nc2sc(Cc3ccccc3)c(C)c2C(N)=O)cc1 | -12% (inactive)
72 | CCC(=O)NNc1cc(=O)c2c(=O)n(C)c(=O)n(C)c2[nH]1 | -9.06% (inactive)
73 | CC(=O)c1ccc(OCCN2CCOCC2)cc1 | -17.4% (inactive)
